In the library only some 2.8% were active in any assay of this set; here they are far more common.
HTT aggregate: reduces HttQ103-GFP aggregates in PC12 cells. PC12 HttQ103-GFP aggregates, Acumen cytometry, 40 h. Potency, µM (doses to about 46.1 µM), usual class: inhibitors. actives 1.1% (n = 220,000); note: nearly all actives have a fitted effect of over 60% in size
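Aggregates are detected as GFP objects 1–25 µm with signal 6 STDEV over background in lysates of induced PC12 cells. These carry Huntingtin exon 1 with 103 glutamines fused to GFP under an ecdysone promoter; compounds titrated.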
S2 tox: viability counter-screen for ATXN expression inhibitors | Potency, µM (highest dose often 56.7 µM), usual class: cytotoxic | S2 cells (HEK-293 line with an ATXN2-luciferase reporter) viability, CellTiter-Fluor protease fluorescence, 24 h | actives 0.49% (n = 400,000) | AID 651635; note: nearly all actives have a fitted effect of over 40% in size
HTT cytoprotect: cytoprotection in Huntington HTT-Q103 PC12 cell model. Potency, µM (top dose mostly 56.4 µM), most hits filed as activators. actives 0.14% (n = 230,000). PC12 HTT-Q103 induced, cytoprotection, ATP luminescence, 40 h. AID 1471; note: nearly all actives have a fitted effect of over 45% in size
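PC12 cells stably carrying ecdysone-inducible Htt exon 1 (Q103)–GFP were induced with 100 nM tebufenozide (final) alongside library compounds in a dose series. Cytoprotection was scored as retained ATP by ATPlite luminescence.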
ATXN2 expr inh: reduces ATXN2 reporter expression in HEK-293 cells. HEK-293 ATXN2-luciferase reporter, luminescence, 24 h. Potency, µM (titrated, usually from 57 µM), usual class: inhibitors. actives 0.72% (n = 360,000); note: nearly all actives have a fitted effect of over 55% in size
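qHTS (up to 57 uM final) was run with 24 h compound exposure of reporter cells at 37 °C. Each well was multiplexed: SteadyGlo luminescence measured ATXN2-luciferase expression after a fluorogenic Gly-Phe-AFC viability readout (25 uM final).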
HepG2 viability: kills HepG2 cells in TGF-b inhibitor counter-screen | Potency, µM (titrated, usually from 46.1 µM), hits mostly cytotoxic | actives 0.76% (n = 410,000) | AID 588856 | HepG2 CAGA-GFP viability, ATP luminescence, 18 h
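CellTiter-Glo luminescence gave cytotoxicity after 18 hours at 37 degrees C. The cells were HepG2 CAGA-GFP in 1% FBS DMEM, stimulated with 500 pg/mL TGF-beta after compound addition. %Activity was normalised to no-cell wells (complete cell-killing) and DMSO (no toxicity), and curves were fitted and classified.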
TGFb SMAD3 inh: blocks TGF-b signaling; Potency, µM (doses to about 46.1 µM), most hits filed as inhibitors; actives 1.2% (n = 410,000); HepG2 CAGA-GFP TGF-b/SMAD3 reporter, GFP fluorescence, 18 h; TGF-beta stimulated, 500 pg/mL final; note: nearly all actives have a fitted effect of over 65% in size
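Per well, imaged GFP fluorescence of HEPG2 CAGA-GFP cells gives the signal; cells get compound, then TGF-beta (500 pg/mL final), 18 h at 37 degrees C; %Activity versus -TGF-beta and +DMSO controls.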
A number is an active result; - = inactive; ? = inconclusive; . = no result given; ! = not active in a repeat; [ ] = another dose, or the depositor's remark. Calls come from the whole dose curve; as a rule, active = well fitted curve in the direction sought with a large enough effect; inconclusive = small, poorly fitted or top-dose-only effect, or another doubt; inactive = no such curve, though single readings can be large; an effect the other way counts as inactive or inconclusive.

SMILES	HTT aggregate	S2 tox	HTT cytoprotect	ATXN2 expr inh	HepG2 viability	TGFb SMAD3 inh
Cc1c(O)ccc(/C=N/Nc2nc(-c3cccnc3)nc3ccccc23)c1O	-[9.22 µM]	?	-[10 µM]	.	6.3µM	?
CC1=CC(=O)c2ccccc2C1=O	-	-	-	24.3µM!	15.8µM!	?
OC1CCC(Nc2ncc3nc(Nc4c(F)cc(F)cc4F)n([C@@H]4CCOC4)c3n2)CC1 (stereo partly specified)	.	.	.	-	.	.
COc1ccc2c(c1)[nH]c1c(=O)n(/N=C/C3C(C)C=C(C)CC3C)c(=O)[nH]c12 (stereo unspecified)	-	-	-	?	-	-
CC(C)N(CCC(=O)c1ccc2ccccc2c1)Cc1ccccc1	.	?	-	-	-	11µM
O=C(O)c1c2c(nc3ccccc13)CCCC2	.	.	.	.	-	-
CCCCCC(O)(c1ccc(OC)cc1)C(CN1CCOCC1)c1ccccc1 (stereo unspecified)	.	?	.	-	-	13µM
COC(=O)/C(=C\c1ccc([N+](=O)[O-])o1)NC(=O)c1ccccc1	-	?	-	?	13µM	11µM
O=C(CCl)NCc1c(Cl)cccc1-n1cccc1	13µM	?	-	-	-	-
CC(C)NC(=O)Nc1ccc2c(c1)C(=O)N([C@H](C)CO)C[C@H](C)[C@@H](CN(C)Cc1ccc(C(F)(F)F)cc1)OCCCC[C@H](C)O2	.	.	.	?	-	16µM
Cc1nc(N/N=C/c2ccccn2)sc1C	?	?	-[10 µM]	-	-	?
Cc1ccc(-c2cc(C(=O)N/N=C/c3ccccc3O)n[nH]2)o1	.	?	.	20µM	-	?
CCc1nc(CN2CCCC(C(=O)c3ccc4c5c(cccc35)CC4)C2)c(C)[nH]1 (stereo unspecified)	-[9.22 µM]	-	-[10 µM]	-	-	?
O=C1CC(CC(=O)N2CC3CCCC2C3)(c2cccc(F)c2)C(=O)N1Cc1cccnc1 (stereo unspecified)	.	-	.	.	.	.
Cc1ccc(C)c(NC(=O)c2cc(S(=O)(=O)NCCC3=CCCCC3)ccc2F)c1	.	.	.	.	-	?
Oc1ccc(-c2c(-c3ccsc3)sc3ccccc23)cc1	.	?	.	?	-	11µM
COc1ccc(C(=O)NC(=S)Nc2ccc(CN3CCOCC3)cc2)cc1Br	.	?	.	.	-	11µM
COc1ccc(CCNCC(O)COc2cccc(Br)c2)cc1 (stereo unspecified)	-	-	-	?	13µM	-
Oc1cc(O)cc(/C=C\c2ccc(O)c(O)c2)c1	.	.	-[1.9 µM]	.	.	.
O=S(=O)(Nc1cccc(C(F)(F)F)c1)c1ccc(-c2cnc(C3CC3)o2)cc1	.	?	.	?	13µM	?
COc1cccc(Nc2nnc(SCC(=O)Nc3sccc3C(N)=O)s2)c1	-[9.22 µM]	?	-[1.9 µM]	.	-	-
CCOC(=O)C1=C(C)NC2=C(C(=O)C(C(=O)OCC)C(c3ccco3)C2)C1c1ccccc1C (stereo unspecified)	.	.	.	.	-	-
CN1/C(=C\C=C2/C(=O)Oc3ccccc3C2=O)C(C)(C)c2ccccc21	7.9µM	-	.	-	-	-
NC(Cc1ccc(C(F)(F)F)cc1)c1csc(Nc2ccccn2)n1 (stereo unspecified)	.	?	.	-	-	-
CC1(Cc2ccc(Cl)c(Cl)c2)C(=O)Nc2ccc(S(=O)(=O)NC3CCCCC3)cc21 (stereo unspecified)	.	-	.	-	-	13µM
SMILES	HTT aggregate	S2 tox	HTT cytoprotect	ATXN2 expr inh	HepG2 viability	TGFb SMAD3 inh
CN(C)c1ccc(C=c2c3ccccc3n3c2c2c([n+]3C)CCCC2)cc1	.	22µM	.	8.9µM	-	2.5µM
NC[C@H]1O[C@H](O[C@@H]2[C@@H](O)[C@@H](O[C@H]3O[C@H](CO)[C@@H](O)[C@H](N)[C@@H]3O)[C@H](N)C[C@@H]2N)[C@H](O)[C@@H](O)[C@H]1O	.	.	.	-	.	.
COC(=O)c1ccc2nc(C3CCCCC3)c(CC(C)(C)C)n2c1	.	.	.	?	10µM	?
CCOC(=O)c1c(C)[nH]c(C(=O)CSc2nnc(-c3ccncc3)n2CC)c1C	-	-	-	-	-	?
NCC[C@H](O)C(=O)N[C@@H]1C[C@H](N)[C@@H](O[C@H]2O[C@H](CN)CC[C@H]2N)[C@H](O)[C@H]1O[C@H]1O[C@H](CO)[C@@H](O)[C@H](N)[C@H]1O	-	.	-	.	.	.
COc1ccc(CC(N)C(=O)N[C@H]2[C@@H](O)[C@H](n3cnc4c(N(C)C)ncnc43)O[C@@H]2CO)cc1 (stereo partly specified)	.	.	-	.	.	.
CCCCC/C=C\C/C=C\C/C=C\CCCCCCC(=O)NCC(=O)O	.	.	-	.	.	.
c1ccc(Nc2nc(N3CCCCC3)nc(N3CCNCC3)n2)cc1	-	-	-	?	11µM	-
Cn1c(SCC(=O)N2CCCCC2)nc2c([nH]c3ccccc32)c1=O	?	-	-	-	-	-
Cc1ccc2cc(CNC(C)c3cccc4ccccc34)c(N3CCC(O)CC3)nc2c1 (stereo unspecified)	.	-	.	.	.	.
O=C(Nc1ccc(CN2CCOCC2)cc1)c1ccc(Br)cc1	.	-	.	-	-	-
CC1(C)Cc2ccccc2C(NNC(=O)c2ccccn2)=N1	18µM	-	-	?	-	-
CCN(CC)Cc1ccc2cc(COC(=O)Nc3ccc(C(=O)NO)cc3)ccc2c1	.	.	.	-	.	.
C[C@@]12C(=O)OC(=O)[C@@]1(C)[C@H]1CC[C@@H]2O1	.	.	-	.	.	.
CC(C)C[C@H](NC(=O)CNC(=O)c1cc(Cl)ccc1Cl)B1OC(=O)CC(CC(=O)O)(C(=O)O)O1 (stereo partly specified)	.	.	.	0.22µM	.	.
O=C(NNc1ccccc1Br)C(O)(c1cccc(C(F)(F)F)c1)c1cccc(C(F)(F)F)c1	?	.	.	?	-	7.94µM
Cc1ccccc1CN1[C@H]2CCCC[C@@H]2OCCS1(=O)=O	.	.	.	.	-	-
Fc1ccc(CN(Cc2ccccc2)C(c2cccs2)c2nnnn2C2CCCCC2)cc1 (stereo unspecified)	25.1µM	-	-	-	-	-
CN(C)c1ccc(/C=C/c2cc[n+](C)cc2)cc1	2.5µM	?	-	-	-	-
Cc1ccc(C)c(S(=O)(=O)Nc2cc(SCC(=O)O)c(O)c3ccccc23)c1	-	28µM	-[10 µM]	?	-	-
CCN(CC)CCNc1ccc(CO)c2oc3cc(Cl)ccc3c(=O)c12	.	?	.	.	-	-
COc1cccc([C@@H]2Oc3ccc(OC)cc3C[C@H]2OC(=O)NCc2ccco2)c1	.	.	-	.	.	.
COc1ccc(CCC(C)Nc2ccc(F)c(F)c2)cc1 (stereo unspecified)	11µM	-	-[10 µM]	-	-	-
CCOC(=O)CNC(c1ccccc1)c1cc(Br)ccc1NC(=O)CCN1CCOCC1 (stereo unspecified)	-	?	-[10 µM]	.	13µM	?
S=C(NCCN1CCOCC1)Nc1cccc2ccccc12	3.5µM	-	-[10 µM]	-	-	-
COc1ccc(/C=C/C(=O)CC(O)(c2ccccc2)C(F)(F)F)cc1 (stereo unspecified)	-	-	-[10 µM]	-	10µM	?
CCN(Cc1cccc(S(=O)(=O)O)c1)c1ccc(C(=C2C=CC(=[N+](CC)Cc3cccc(S(=O)(=O)O)c3)C=C2)c2ccccc2S(=O)(=O)[O-])cc1	.	.	.	.	-	-
Cc1ccc(C)c(NC(=S)NC(NC(=O)Cc2cccc3ccccc23)C(Cl)(Cl)Cl)c1 (stereo unspecified)	-[1.84 µM]	16µM	-	18µM	2.8µM	3.5µM
CCn1c2ccccc2c2cnc(N=CN(C)C)c(C#N)c21	8.91µM	-	-	-	-	-

Compound activity deposited in PubChem by National Center for Advancing Translational Sciences (NCATS).
